PubChem BioAssay (NCI)
Compounds without any hit were thinned out: in the full panel of roughly 83,000, 20% have a hit.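 How to read the values: 0–100, growth inhibition (40 = 60% inhibited); 0, no net growth; -100 to 0, cell death (-40 = 40% of starting cells died; -100 = all dead).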 Calls of active or inactive are those of the source. Rule for the calls: active = growth percent below 10; inactive = the rest.

Tested on: SR leukemia
Experiment: NCI-60 one-dose screen, 48 h (100 = growth as untreated, 0 = no growth, -100 = all killed)
Details: 10 µM

SMILES | growth
N#Cc1ccc(-c2nn(-c3ccc(C(=O)O)cc3)cc2CNc2ccc(Oc3ccccc3)cc2)cc1 | 37.3% (inactive)
COc1cc2c(cc1OC)CN(CCCCOc1cc(O)c3c(=O)cc(-c4ccccc4)oc3c1)CC2 | -13.8% (active)
Cc1cc(=O)oc2cc(OCCCCOc3ccc(/C=C/C(=O)Nc4ccc(F)c(Cl)c4)cc3)ccc12 | 89% (inactive)
COc1ccc(CN2[C@@H](C(=O)NCc3ccc(C(=O)NO)cc3)Cc3c([nH]c4ccccc34)[C@@H]2C2CC2)cc1 | 15.2% (inactive)
COC(=O)c1c(C(=O)OC)c2n(c1C)[C@@H]([C@@H](C)[C@H]1CC[C@H]3[C@@H]4CCC5=CC(=O)CC[C@]5(C)[C@H]4CC[C@]13C)SC2 | 17.9% (inactive)
O=C1CCC(N2Cc3cc(CC(=O)Nc4ccc(N5CCCCC5)cc4)ccc3C2=O)C(=O)N1 (configuration not stated) | 77.2% (inactive)
Cn1cc(-c2cc(N)n3nc(-c4c[nH]c5ccc(Br)cc45)cc3n2)c2cc(Br)cnc21 | -15.6% (active)
COc1ccc(C(=O)CSc2nnc(-c3c[nH]c4ccccc34)n2-c2ccccc2)cc1 | 79.7% (inactive)
CC(C)C1=C[C@@]23CC[C@@H]4[C@](C)(CCC[C@]4(C)C(=O)NCc4ccccc4)[C@H]2C[C@@H]1[C@H]1C(=O)CCC(=O)[C@H]13 | 44.4% (inactive)
Nc1nc(Nc2ccccc2)nn1Cc1c(Cl)cccc1Cl | 25% (inactive)
Cc1ccc2nc(COc3ccc(C(=O)NNC(=S)NCCc4ccccc4)cc3)[nH]c2c1 | 88.2% (inactive)
COc1cc2c3c(n(CCCn4ccnc4)c(=O)c2cc1OC)-c1nc2c(cc1C3=O)OCO2 | 13.8% (inactive)
